Source: PubChem BioAssay (The Scripps Research Institute Molecular Screening Center)
MITF inh: blocks human microphthalmia-associated transcription factor | O75030 | AlphaScreen MITF homodimerization, bead proximity signal | 0.91% of 650,000 active | AID 1259374 | inhibition, % at 2.6 µM; in the data active = inhibition above about 50%;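 note: 0% = vehicle wells with protein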
TEAD-YAP block: TEAD-YAP interaction inhibition | HEK-TIYL cells, TEAD-Gal4/YAP UAS-luciferase luminescence | inhibition, % at 9.12 µM | 1.4% of 640,000 active | AID 1259422; in the data active = inhibition above about 32%;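 note: 0% = median of test compound wells and 100% = reference inhibitor wells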
FBW7 activator: activators of human E3 ligase FBW7 | 0.13% of 650,000 active | normalized activity (activation), % at 26.1 µM | Q969H0 | AID 1259310 | AlphaScreen FBW7–phospho-cyclin E peptide binding, activator screen; in the data active = normalized activity above about 1.9%;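 note: purified mutant Fbw7 with reduced substrate affinity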
Target sequence (Q969H0 whole entry, looked up): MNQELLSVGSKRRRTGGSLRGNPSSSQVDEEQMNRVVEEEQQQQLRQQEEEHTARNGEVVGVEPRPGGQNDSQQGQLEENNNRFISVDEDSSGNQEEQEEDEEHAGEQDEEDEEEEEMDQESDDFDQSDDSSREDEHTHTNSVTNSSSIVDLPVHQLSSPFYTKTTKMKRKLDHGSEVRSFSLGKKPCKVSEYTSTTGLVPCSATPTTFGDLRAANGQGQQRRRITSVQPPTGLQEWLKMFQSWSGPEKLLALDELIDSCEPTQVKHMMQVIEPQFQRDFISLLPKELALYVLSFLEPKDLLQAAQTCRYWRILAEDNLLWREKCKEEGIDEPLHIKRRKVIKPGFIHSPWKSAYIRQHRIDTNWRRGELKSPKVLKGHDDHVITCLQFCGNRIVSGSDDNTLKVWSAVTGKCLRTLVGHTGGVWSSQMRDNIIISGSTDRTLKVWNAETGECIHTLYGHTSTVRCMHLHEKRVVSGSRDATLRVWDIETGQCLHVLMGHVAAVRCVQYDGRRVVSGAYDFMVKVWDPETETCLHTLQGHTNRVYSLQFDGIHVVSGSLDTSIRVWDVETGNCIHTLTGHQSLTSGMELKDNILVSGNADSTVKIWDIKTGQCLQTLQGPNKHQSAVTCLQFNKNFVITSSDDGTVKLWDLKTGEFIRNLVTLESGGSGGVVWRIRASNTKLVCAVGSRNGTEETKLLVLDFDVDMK
GPR151 ag: activates the human receptor GPR151. Q8TDV0. PathHunter beta-arrestin GPR151 cells, luminescence. activation, % at 11.2 µM. 1% of 650,000 active. AID 1508602; in the data active = activation above about 4.9%;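 note: 0% = median of compound wells and 100% = cells with positive control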
Active calls of the source: *. Hits are enriched below; roughly 3.5% of the tested compounds scored in any of these assays.

Results for CCN1/C(=C/c2ccc3cc(C)ccc3[n+]2CC)C=Cc2ccccc21 ?
MITF inh: 8; TEAD-YAP block: 92*; FBW7 activator: -1; GPR151 ag: -1

What do the screens show for `N#CC1=C(N)Oc2c(ccc3cccnc23)C1c1cccc([N+](=O)[O-])c1` (stereo unspecified)?
MITF inh: 9; TEAD-YAP block: 49*; FBW7 activator: 0; GPR151 ag: 1

What do the screens show for `COc1cccc(/C=N/Nc2ccc([N+](=O)[O-])cn2)c1O`?
MITF inh: -12; TEAD-YAP block: 66*; FBW7 activator: 8.6*; GPR151 ag: -5

How did COc1ccc(-c2nc(N)c3ncn(-c4ccsc4)c3n2)cc1 do in these assays?
MITF inh: 6; TEAD-YAP block: 36*; FBW7 activator: 0; GPR151 ag: 0

How did CCN1/C(=C/C(=C/c2sc3ccc(Cl)cc3[n+]2CC)C2CC2)Sc2ccc(Cl)cc21 do in these assays?
MITF inh: 37; TEAD-YAP block: 30; FBW7 activator: 0; GPR151 ag: -2

What do the screens show for `Cn1cc(-c2ccc3cnc(Nc4ccc(N5CCOCC5)cc4)nc3c2)cn1`?
MITF inh: 19; TEAD-YAP block: 60*; FBW7 activator: 1; GPR151 ag: 2

What do the screens show for `O=C(NC1CCN(Cc2ccccc2)CC1)c1ccc2nc(N3CCN(Cc4ccc5c(c4)OCO5)CC3)sc2c1`?
MITF inh: 6; TEAD-YAP block: 44*; FBW7 activator: 0; GPR151 ag: 1

How did O=C(NC1CC1)c1cncc(-c2ccccc2)c1 do in these assays?
MITF inh: -1; TEAD-YAP block: 4; FBW7 activator: 0; GPR151 ag: 1

How did Cc1ccnc(NC(c2ccc3cccnc3c2O)c2sccc2C)c1 (stereo unspecified) do in these assays?
MITF inh: 22; TEAD-YAP block: 30; FBW7 activator: -1; GPR151 ag: 0

What do the screens show for `CN(C)S(=O)(=O)Nc1ccc(N2CCC(NCCc3ccncc3)CC2)cc1`?
MITF inh: 7; TEAD-YAP block: 2; FBW7 activator: 0; GPR151 ag: 0

How did COc1ccc(Br)cc1C1C=C(c2cccs2)Nc2nnnn21 (stereo unspecified) do in these assays?
MITF inh: 17; TEAD-YAP block: 42*; FBW7 activator: 0; GPR151 ag: 0

How did Cc1cccc(C(=O)Nc2ncc([N+](=O)[O-])s2)c1 do in these assays?
MITF inh: -5; TEAD-YAP block: 55*; FBW7 activator: 0; GPR151 ag: -11

How did CC1(C)C(c2ccc(F)cc2)=[N+]([O-])C2(CCCCC2=O)N1O (stereo unspecified) do in these assays?
MITF inh: 8; TEAD-YAP block: -7; FBW7 activator: 1; GPR151 ag: 2

Results for O=S(=O)(NCc1ccccn1)c1ccc(Cc2ccc(S(=O)(=O)NCc3ccccn3)cc2)cc1 ?
MITF inh: 8; TEAD-YAP block: 59*; FBW7 activator: 0; GPR151 ag: 0

Results for O=C(NCc1cccs1)C1CC12CCN(Cc1cccn1-c1ncccn1)CC2 (stereo unspecified) ?
MITF inh: -2; TEAD-YAP block: 10; FBW7 activator: 0; GPR151 ag: 0

How did COc1cc(C(Nc2cc(C)ccn2)c2ccc3cccnc3c2O)ccc1O (stereo unspecified) do in these assays?
MITF inh: 54*; TEAD-YAP block: -11; FBW7 activator: 0; GPR151 ag: 1

How did COC(=O)c1c(-c2ccccc2Cl)csc1NC(=O)/C=C/C(=O)O do in these assays?
MITF inh: 5; TEAD-YAP block: 42*; FBW7 activator: 0; GPR151 ag: 0

What do the screens show for `COc1ccc(-c2cncc3ccc(C(=O)NCc4ccccc4OC)nc23)cc1`?
MITF inh: 12; TEAD-YAP block: 50*; FBW7 activator: 0; GPR151 ag: 0

Results for Cc1nc2ccccc2n1CC(O)COc1ccc(C(C)(C)C)cc1 (stereo unspecified) ?
MITF inh: -4; TEAD-YAP block: 47*; FBW7 activator: 0; GPR151 ag: 1

Results for Cn1c(Nc2cccc(C(=O)NCCN3CCOCC3)n2)nc2ccccc21 ?
MITF inh: 26; TEAD-YAP block: -1; FBW7 activator: 0; GPR151 ag: 1

Results for COc1ccc(-c2ocnc2C(=O)NCCCn2ccnc2)cc1 ?
MITF inh: 12; TEAD-YAP block: 21; FBW7 activator: 0; GPR151 ag: 0

How did NC(=O)c1ccccc1Nc1ccnc(Nc2ccc(N3CCOCC3)cc2F)c1 do in these assays?
MITF inh: -7; TEAD-YAP block: 38*; FBW7 activator: 0; GPR151 ag: 0

Results for Cc1c(Cl)cccc1N1C(N)=C(C#N)C(c2ccc(Cl)cc2)C2=C1CC(C)(C)CC2=O (stereo unspecified) ?
MITF inh: -14; TEAD-YAP block: 1; FBW7 activator: 0; GPR151 ag: 4

How did Cc1cc(N2CCOCC2)nc(NCc2ccccc2)n1 do in these assays?
MITF inh: 13; TEAD-YAP block: 7; FBW7 activator: 0; GPR151 ag: 1

Results for Cc1cc(/C=N/NC(=O)CC#N)c(C)n1-c1cc(Cl)ccc1Cl ?
MITF inh: -7; TEAD-YAP block: 1; FBW7 activator: 0; GPR151 ag: -1

How did O=C(Nc1ccc2[nH]ncc2c1)c1ccc(OC2CCOCC2)nc1 do in these assays?
MITF inh: 21; TEAD-YAP block: 48*; FBW7 activator: 0; GPR151 ag: 0

What do the screens show for `N#Cc1ccccc1OCC(=O)N/N=C/c1ccc(O)c([N+](=O)[O-])c1`?
MITF inh: -6; TEAD-YAP block: -14; FBW7 activator: 0; GPR151 ag: 1

Results for COc1ccccc1C(=O)Nc1ccc2nc(SC(C)c3ccccc3)sc2c1 (stereo unspecified) ?
MITF inh: -4; TEAD-YAP block: 54*; FBW7 activator: 0; GPR151 ag: 3

Results for Cc1ccc(N2C(=O)c3cccc(N)c3C2=O)c(C)c1 ?
MITF inh: -7; TEAD-YAP block: 33*; FBW7 activator: 0; GPR151 ag: 1

How did COc1ccc(O)c(/C=N/Nc2nnc(C)c(=O)[nH]2)c1 do in these assays?
MITF inh: 79*; TEAD-YAP block: 72*; FBW7 activator: -1; GPR151 ag: -2

How did COc1ccc(/C=N/Nc2nnc(Cc3ccccc3)c(=O)[nH]2)cc1OC do in these assays?
MITF inh: 15; TEAD-YAP block: 4; FBW7 activator: 0; GPR151 ag: 0

How did CCN1/C(=C/c2cccc[n+]2C)C=Cc2cc(C)ccc21 do in these assays?
MITF inh: 7; TEAD-YAP block: 81*; FBW7 activator: 0; GPR151 ag: 1

What do the screens show for `CCc1ccc(NC(=S)N(Cc2ccccc2)Cc2cccs2)cc1`?
MITF inh: -6; TEAD-YAP block: 54*; FBW7 activator: 0; GPR151 ag: -1

How did COc1ccc(-c2nc(N3CCC(C)CC3)c3ccccc3n2)cc1OC do in these assays?
MITF inh: 0; TEAD-YAP block: -1; FBW7 activator: 0; GPR151 ag: 1

What do the screens show for `CNCCOc1ccccc1-c1ccccc1`?
MITF inh: 24; TEAD-YAP block: 0; FBW7 activator: 0; GPR151 ag: 0

What do the screens show for `O=C(Nc1ccc(N2CCOCC2)cc1)c1cccc(Cl)n1`?
MITF inh: 12; TEAD-YAP block: 60*; FBW7 activator: 0; GPR151 ag: -11
